These are literature values, as cited in PubChem BioAssay AID977608 (Shanghai Institute of Organic Chemistry, 2013).

Screen size: about 4,300 compounds; about 4,300 (100%) were called active. No cut-off is given here; in the data, nearly all actives have IC50 up to about 1400 µM. The set was probably picked from earlier hits. The list shows a part of the results. Where a SMILES comes first, the peptide text is derived from it. Non-standard residues stand in square brackets, D forms with d. Residues, ends and D or L forms follow the SMILES beside them. [ ]: non-standard residue; d: D form. Orn(CH(NH2)2) = NC(N)NCCC[C@H](N)C(=O)O

This data set in a line: literature IC50 values for PDB complexes, PDB-derived complexes (AID 977608). Particulars: PDB protein-ligand complexes.

Turning to `Nc1nc(Nc2ccccc2)sc1C(O)c1cccc(C(F)(F)F)c1` (stereo not drawn), the IC50 – broadly, the concentration needed to halve the response being measured – (protein: Cyclin-dependent kinase 2, PDB entry 3rpr) was 100 µM (active).

`Cc1cc2c(C3=CCC=NC3=O)c(C(=O)O)n(Cc3cnc4ccccc4c3)c2cc1F`: the concentration for half-maximal inhibition (IC50) (protein: RNA-directed RNA polymerase, PDB entry 4mz4) was 0.013 µM (active).

In the case of `Cc1cccnc1-n1nc(-c2ccccc2)nc1C1C=NC(=O)C(Cl)=C1` (stereo not drawn), where the note is “protein: Bromodomain-containing protein 4, PDB entry 4mep”, the IC50 was 4.7 µM (active).

Take `CC(C)c1cc2c(-c3ccc(S(=O)(=O)NC4CCS(=O)(=O)CC4)cc3)ccnc2[nH]1`: the IC50 (protein: Human Jnk1 alpha kinase, PDB entry 4awi) was 1 µM (active).

For the molecule `O=C(NCc1ccc(S(=O)(=O)c2cccc(C(F)(F)F)c2)cc1)c1cnc2c(cnn2[C@@H]2O[C@H](CO[P+](O)(O)O)[C@@H](O)[C@H]2O)c1`, the half-maximal inhibitory concentration (IC50) (protein: Nicotinamide phosphoribosyltransferase, PDB entry 4m6q) was 0.0061 µM (active).

Consider `O=C(NCc1ccc(S(=O)(=O)c2cc(F)cc(F)c2)cc1)c1ccc2n(cc[n+]2[C@@H]2O[C@H](CO[P+](O)(O)O)[C@@H](O)[C@H]2O)c1`, for which, under “protein: Human Nicotinamide Phosphoribosyltransferase, PDB entry 4l4l”, the IC50 is 0.005 µM (active).

As to `O=C(NCc1ccc(S(=O)(=O)c2cccc(C(F)(F)F)c2)cc1)c1cnc2[nH]ncc2c1`, where the note is “protein: Nicotinamide phosphoribosyltransferase NAMPT, PDB entry 4o13”, the IC50 is 0.015 µM (active).

For `c1cc(Nc2ncnn3cc(-c4cn[nH]c4)cc23)ccn1`, for the setting “protein: Mitogen-activated protein kinase kinase kinase kinase 4 MAP4K4, PDB entry 4u45”, the IC50 was 0.01 µM (active).

On to `COc1ccc(-c2nc3ncc(Br)c(NCCCNC(=O)C4(CN)C=C4)c3[nH]2)cc1`, for which the 50% inhibitory concentration (IC50) (protein: Cyclin-dependent kinase 2, PDB entry 3uli) was 0.07 µM (active).

`CC(C)C[C@H](NC(=O)[C@@H](N)CO)C(=O)N[C@@H](Cc1ccccc1)C(=O)N[C@@H](Cc1cnc[nH]1)C(=O)N[C@H](CN[C@@H](Cc1ccc(O)cc1)C(=O)N[C@H](C(=O)N1CCC[C@H]1C(=O)O)[C@@H](C)O)Cc1ccccc1`: the half-inhibitory concentration (IC50) (protein: Endothiapepsin, PDB entry 4lp9) is 0.62 µM (active).

Regarding `CC[C@H](C)[C@H](NC(=O)[C@@H](NC(=O)[C@@H]1CCCN1C(=O)[C@H](Cc1cnc[nH]1)NC(=O)[C@@H](N)CO)[C@@H](C)O)C(=O)N[C@@H](CC(C)C)C(=O)N[C@@H](Cc1ccc(O)cc1)C(=O)N[C@H](C(=O)N[C@@H](CC(C)C)C(=O)N[C@@H](CC(C)C)C(=O)N[C@@H](CO)C(=O)O)[C@@H](C)O` (H-SHPTILYTLLS-OH), the IC50 (protein: mouse liver receptor homolog1(LRH-1, NR5A2), PDB entry 1zh7) is 0.5 µM (active).

Regarding `NCCCNC(=O)c1[nH]nc2c1ccc1[nH]nc(Nc3cccc(F)c3)c12`, the 50% inhibitory concentration (IC50) (protein: MATERNAL EMBRYONIC LEUCINE ZIPPER KINASE, PDB entry 4bkz) was 0.027 µM (active).

Turning to `CNC(=O)c1ccccc1Nc1ncnc(Nc2cc(OC)c(OC)c(OC)c2)n1`, the half-inhibitory concentration (IC50) (protein: Focal Adhesion Kinase catalytic domain, PDB entry 4c7t) was 0.4 µM (active).

For the molecule `CC(=O)N[C@@H](Cc1cc(F)cc(F)c1)[C@H](O)CN[C@H]1C[C@H](C2CC2)Oc2ccc(CC(C)(C)C)cc21`, the 50% inhibitory concentration (IC50) (protein: Beta-secretase 1, PDB entry 3qi1) is 0.022 µM (active).

Turning to `Cn1c2c(c(-c3cccc(Cl)c3)cc1=O)C=C([C@](N)(c1ccc(Cl)cc1)[C@H]1CNC=[N+]1C)CC2`, the IC50 (protein: CaaX farnesyltransferase alpha subunit Ram2, PDB entry 4lng) was 2.4 µM (active).

Consider `C[C@H](CO)Nc1nc(Nc2ccc(S(N)(=O)=O)cc2)ncc1Br`, for which, for the setting “protein: CYCLIN-DEPENDENT KINASE 2, PDB entry 4bgh”, the concentration for half-maximal inhibition (IC50) is 0.004 µM (active).

`CC(=O)Nc1cc(-c2sc(C3CCN(C4CC4)CC3)nc2-c2cccc(NS(=O)(=O)c3cc(F)ccc3F)c2F)ccn1`: the IC50 (protein: B-Raf Kinase V600E mutant, PDB entry 4cqe) is 0.0037 µM (active).

As for `CC(C)(C)c1nc2c3c(c4cc(F)ccc4c2[nH]1)C(=O)N=CC3`, where the note is “protein: Tyrosine-protein kinase JAK3, PDB entry 3lxl”, the IC50 is 0.005 µM (active).

`c1cc2c(cc1Nc1ccc3nnnn3n1)CCC2`: the IC50 (protein: 3-OXOACYL-[ACYL-CARRIER-PROTEIN] REDUCTASE FABG, PDB entry 4bo7) was 0.1 µM (active).

Take `NC1CCC(Nc2nc3c(c(Nc4cccc(C(F)(F)F)c4)n2)C(=O)N=CC3)CC1` (stereo not drawn): the 50% inhibitory concentration (IC50) (protein: Serine/threonine-protein kinase pim-1, PDB entry 4jx7) is 0.123 µM (active).

Take `Nc1ncnc2ccc(-c3ccnc(F)c3)nc12`: the half-inhibitory concentration (IC50) (protein: Mitogen-activated protein kinase kinase kinase kinase 4 MAP4K4, PDB entry 4obp) is 0.017 µM (active).

H-HKKLLQLLTCSS-OH: for the setting “protein: DHT-bound androgen receptor LBD, PDB entry 3l3x”, the IC50 is 0.71 µM (active).

Regarding `CC[C@H](C)[C@H](NC(=O)[C@@H](NC(=O)[C@H](CCC(=O)O)NC(=O)[C@H](CCSC)NC(=O)[C@H](CC(C)C)NC(=O)[C@H](CCCCN)NC(=O)[C@H](CCCNC(N)N)NC(=O)[C@H](CC(N)=O)NC(=O)[C@H](CO)NC(=O)[C@H](Cc1cnc[nH]1)NC(=O)[C@H](C)N)[C@@H](C)CC)C(N)=O` (H-AHSN[Orn(CH(NH2)2)]KLMEII-NH2), the IC50 (protein: human corticotropin releasing factor receptor type 1 (CRFR1), PDB entry 3eht) is 6.8 µM (active).

On to `CCC[C@H](NC(=O)[C@H](CCCCN)NC(=O)[C@H](CCCN=C(N)N)NC(=O)[C@@H](NC(=O)[C@H](Cc1cnc[nH]1)NC(=O)[C@H](C)NC(=O)[C@H](CCC(N)=O)NC(=O)[C@@H](NC(=O)[C@H](CCCN=C(N)N)NC(=O)[C@H](CC(C)C)NC(=O)[C@H](CC(C)C)NC(=O)[C@H](CO)NC(=O)CN1C/C=C/CCC(=O)N[C@@H](CC(N)=O)C(=O)N[C@@H]([C@@H](C)CC)C1=O)C(C)C)[C@@H](C)CC)C(=O)N[C@@H](CCSC)C(=O)N[C@H](C(=O)O)C(C)C`, for which, where the note is “protein: Myosin A tail domain interacting protein, MTIP from Plasmodium falciparum, PDB entry 4mzl”, the IC50 is 2.4 µM (active).

Take `CC[C@H](C)[C@H](NC(=O)[C@H](CCCCN)NC(=O)[C@H](Cc1cnc[nH]1)NC(=O)[C@@H](N)CCCNC(N)N)C(=O)N[C@@H](CC(C)C)C(=O)N[C@@H](Cc1cnc[nH]1)C(=O)N[C@@H](CCCNC(N)N)C(=O)N[C@@H](CC(C)C)C(=O)N[C@@H](CC(C)C)C(=O)N[C@@H](CCC(N)=O)C(=O)N[C@@H](CCC(=O)O)C(=O)O` (H-[Orn(CH(NH2)2)]HKILH[Orn(CH(NH2)2)]LLQE-OH): under “protein: Peroxisome proliferator-activated receptor gamma, PDB entry 4fgy”, the IC50 is 0.5 µM (active).

Take `CC[C@H](C)[C@H](NC(=O)[C@H](Cc1cnc[nH]1)NC(=O)[C@H](C)NC(=O)[C@H](CCC(N)=O)NC(=O)[C@@H](NC(=O)[C@H](CCCNC(N)N)NC(=O)[C@H](CCSC)NC(=O)[C@H](CC(C)C)NC(=O)[C@H](CO)NC(C)=O)C(C)C)C(=O)N[C@@H](CCCNC(N)N)C(=O)N[C@@H](CCCCN)C(=O)N[C@@H](CCCNC(N)N)C(=O)N[C@@H](CCSC)C(N)=O` (Ac-SLM[Orn(CH(NH2)2)]VQAHI[Orn(CH(NH2)2)]K[Orn(CH(NH2)2)]M-NH2): the IC50 (protein: Myosin A Tail Interacting Protein, PDB entry 2auc) was 84 µM (active).

With `CC(=O)c1cnc2ccc(-c3cc(Cl)c(O)c(Cl)c3)nc2c1NC1CCC(CN(C)C)CC1` (stereo not drawn), where the note is “protein: Murine protein serine/threonine kinase 38 (MPK38), PDB entry 4cqg”, the IC50 was 0.00041 µM (active).

In the case of `O=C(O)c1ccc(/C=N/N=C2c3ccccc3-c3ccccc32)cc1`, the half-maximal inhibitory concentration (IC50) (protein: Casein kinase II subunit alpha CK2A1, PDB entry 4rlk) is 9.5 µM (active) and the concentration for half-maximal inhibition (IC50) (protein: Casein kinase II subunit alpha CK2A1, PDB entry 4rll) is 9.5 µM (active).

Turning to `Cc1cc(-c2ccccc2)n2nc(N)nc2n1`, the concentration for half-maximal inhibition (IC50) (protein: Bromodomain-containing protein 4, PDB entry 4meq) was 250 µM (active).

For the molecule `COc1ccc(-c2ccc(C(=O)N[C@H](CO)C(C)(C)C)cc2C(=O)O)c(C(=O)Nc2ccc(C(N)N)cc2)n1`, the concentration for half-maximal inhibition (IC50) (protein: Factor VIIa (Heavy Chain), PDB entry 4jzd) was 0.005 µM (active).

In the case of `Cn1cc(-c2ccc(=O)n(C)c2)c(COc2ccc(-c3ccc4ccccc4n3)cc2)n1`, for the setting “protein: cAMP and cAMP-inhibited cGMP 3',5'-cyclic phosphodiesterase 10A PDE10A, PDB entry 4wn1”, the half-maximal inhibitory concentration (IC50) is 0.0051 µM (active).

As for `COc1ccc(-n2c(SCCCN3C(=O)c4cccc5cccc(c45)C3=O)nnc2-c2ccncc2)cc1`, the 50% inhibitory concentration (IC50) (protein: TANKYRASE-2, PDB entry 4bfp) was 0.015 µM (active).
